# Laboratory results reported in PubChem BioAssay (NCATS).
# The list shows a part of the results. Records with an inconclusive call do not appear. A number with no mark means an inactive call. The source made the active and inactive calls. Calls follow the shape of the dose curve; as a rule, active = well fitted inhibition curve with a large enough effect; inconclusive = small, poorly fitted or top-dose-only effect; inactive = no such curve, though single readings can be large or run the other way.
# Molecular target: ATPase family AAA domain-containing protein 5 (Homo sapiens) (UniProt Q96QE3)
# Sequence (Q96QE3 whole entry, looked up, the tested form may be a part): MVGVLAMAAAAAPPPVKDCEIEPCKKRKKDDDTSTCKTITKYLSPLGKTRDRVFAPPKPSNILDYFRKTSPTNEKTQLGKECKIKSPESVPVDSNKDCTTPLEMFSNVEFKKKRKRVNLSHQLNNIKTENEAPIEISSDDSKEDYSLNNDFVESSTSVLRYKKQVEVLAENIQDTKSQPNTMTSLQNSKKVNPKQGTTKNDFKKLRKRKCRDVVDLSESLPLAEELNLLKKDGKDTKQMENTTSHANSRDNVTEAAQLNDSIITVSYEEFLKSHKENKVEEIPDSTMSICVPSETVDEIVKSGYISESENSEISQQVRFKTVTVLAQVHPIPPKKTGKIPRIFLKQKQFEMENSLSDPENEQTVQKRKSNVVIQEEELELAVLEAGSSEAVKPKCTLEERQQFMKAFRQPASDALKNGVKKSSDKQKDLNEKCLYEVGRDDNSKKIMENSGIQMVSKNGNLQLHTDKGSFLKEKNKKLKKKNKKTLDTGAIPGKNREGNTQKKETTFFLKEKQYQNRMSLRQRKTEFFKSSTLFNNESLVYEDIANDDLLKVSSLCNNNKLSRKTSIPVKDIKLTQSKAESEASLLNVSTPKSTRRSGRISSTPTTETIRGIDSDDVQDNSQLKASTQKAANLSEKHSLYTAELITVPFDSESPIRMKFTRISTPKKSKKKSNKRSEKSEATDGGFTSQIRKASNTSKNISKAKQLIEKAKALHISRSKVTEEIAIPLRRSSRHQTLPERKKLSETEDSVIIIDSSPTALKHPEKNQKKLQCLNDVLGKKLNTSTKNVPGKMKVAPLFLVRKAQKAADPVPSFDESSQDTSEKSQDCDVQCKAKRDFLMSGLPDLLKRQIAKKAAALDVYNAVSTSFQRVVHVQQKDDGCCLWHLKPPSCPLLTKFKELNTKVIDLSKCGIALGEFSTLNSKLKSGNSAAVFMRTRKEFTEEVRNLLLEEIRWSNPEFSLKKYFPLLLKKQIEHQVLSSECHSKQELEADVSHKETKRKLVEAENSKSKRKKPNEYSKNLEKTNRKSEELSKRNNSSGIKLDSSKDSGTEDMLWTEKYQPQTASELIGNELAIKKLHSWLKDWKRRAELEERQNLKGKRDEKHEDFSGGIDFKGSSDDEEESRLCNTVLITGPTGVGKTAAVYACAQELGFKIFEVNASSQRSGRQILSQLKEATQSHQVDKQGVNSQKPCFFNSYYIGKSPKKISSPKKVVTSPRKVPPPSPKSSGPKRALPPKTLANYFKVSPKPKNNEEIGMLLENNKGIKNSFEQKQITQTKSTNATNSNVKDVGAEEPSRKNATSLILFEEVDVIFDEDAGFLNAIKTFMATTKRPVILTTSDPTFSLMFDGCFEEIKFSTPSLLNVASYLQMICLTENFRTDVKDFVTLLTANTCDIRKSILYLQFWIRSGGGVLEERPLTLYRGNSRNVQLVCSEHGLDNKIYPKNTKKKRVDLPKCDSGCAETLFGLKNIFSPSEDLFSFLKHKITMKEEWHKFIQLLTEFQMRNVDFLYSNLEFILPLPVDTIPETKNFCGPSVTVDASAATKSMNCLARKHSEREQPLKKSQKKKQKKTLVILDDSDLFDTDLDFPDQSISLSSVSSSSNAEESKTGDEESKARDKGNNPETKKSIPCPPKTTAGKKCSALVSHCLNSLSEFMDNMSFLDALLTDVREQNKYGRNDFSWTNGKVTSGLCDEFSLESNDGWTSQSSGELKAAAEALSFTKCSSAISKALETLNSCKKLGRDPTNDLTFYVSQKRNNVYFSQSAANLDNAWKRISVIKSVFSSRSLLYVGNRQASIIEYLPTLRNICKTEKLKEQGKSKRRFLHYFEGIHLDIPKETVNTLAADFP
# Experiment: qHTS screen for small molecules that inhibit ELG1-dependent DNA repair in human embryonic kidney (HEK293T) cells expressing luciferase-tagged ELG1: Hit Confirmation using MMS Stimulated ELG1 (AID 624249); also: nearly all actives have a fitted effect of over 60% in size;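 as to activity change, negative = inhibition: cells co-treated with MMS at 10 µM final alongside compound; luminescence of ELG1-luciferase fusion read with Amplight reagent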
# Conditions: HEK293T luciferase-tagged ELG1 level; series mostly up to 46.1 µM; activity change, negative = inhibition: at the top concentration
# Text: Cancer cells divide rapidly compared to normal cells in the body. During cell division, cancer cells need to duplicate their genome by DNA replication. The failure of genome duplication leads to cancer cells' death. Therefore, inhibitors of DNA replication could specifically kill cancer cells. Based on this concept, many chemotherapeutic agents were developed and have been used to treat cancer patients. However, there are a limited number of agents available in the clinical setting, and some of those that do exist have low efficacy and severe side effects. Therefore, if we can find the compounds that effectively block DNA replication either by directly damaging DNA or by inhibiting other cellular mechanisms, the options for cancer treatment will be broadened. With this in mind, we developed a quantitative high-throughput ELG1-luciferase reporter gene assay. Small molecules that specifically block ELG1 function in response to DNA damage can be identified by monitoring the suppression of luciferase activity. Since ELG1 defines a pathway for repairing DNA damage, agents blocking ELG1 function can be used to sensitize cancer cells to chemotherapeutic agents whose mechanism of action involves the induction of DNA damage.
# NIH Molecular Libraries Probe Production Network [MLPCN]
# NIH Chemical Genomics Center [NCGC]
# Assay Provider: Kyungjae Myung, NHGRI, NIH
# ELG1-luc HEK293T cells will be seeded in 1536-well plates at a density of 2,000 cells/well. Approximately 5 hours after plating, compounds will be added to the plate by pin tool transfer and MMS will be added by FRD dispenser (final concentration of MMS = 10 µM). 16 hours following the addition of the compounds, luciferase activity will be measured using Amplight reagent.
# % is scaled to controls: 0 for no effect and ±100 for the full control effect; potency is read from the fitted curve at half-maximal effect.
Compound,Potency,"activity change, negative = inhibition [%]"
OCCCNc1nccc(-c2cc(Nc3cccc(Cl)c3)ncn2)n1,0.629 µM (active),–
COc1ccccc1C(=O)Nc1ccc(C)c(S(=O)(=O)N2CCCCC2)c1,14.1 µM (active),–
COc1ccc(CNc2ncnc3ccccc23)cc1,1.58 µM (active),–
CC(=O)c1c(C)n(-c2ccc(C)cc2)c2ccc(O)cc12,–,19.7
Cc1cc2oc(=O)cc(CN3CCN(S(=O)(=O)c4cccs4)CC3)c2cc1C(C)C,8.88 µM (active),–
CC(C)(CNC(=O)c1ccc(Cl)c(S(=O)(=O)N2CCc3ccccc3C2)c1)N1CCOCC1,1.58 µM (active),–
COc1ccc(NC(=O)C2CCC(CNc3c(N4CCCCC4)c(=O)c3=O)CC2)c(OC)c1 (centres undefined),–,-10.7
COc1ccc(-c2nn(-c3ccccc3)cc2/C=C\C(=O)N2CCOCC2)cc1[N+](=O)[O-],–,23
COc1ccc(CSc2nc(N3CCOCC3)c3c(c2C#N)CC(C)(C)OC3)cc1,–,0.231
CS(=O)(=O)c1ccc2nc(NC(=O)C3CCCCC3)sc2c1,–,-14
CN(CC1CCCO1)S(=O)(=O)c1ccc(C(=O)Nc2ccc(F)cc2)cc1 (centres undefined),22.3 µM (active),–
CCc1ccc(N(CC)c2ncnc3nc[nH]c23)cc1,17.7 µM (active),–
COc1ccc(S(=O)(=O)Nc2ccc3oc(C)c(C(C)=O)c3c2)cc1,3.97 µM (active),–
Nc1nnc(SCC(=O)Nc2ccc3nc(SCC(=O)Nc4ccccc4)sc3c2)s1,4.99 µM (active),–
Cc1ccc(C)c(S(=O)(=O)N2CCN(c3ncnc4sccc34)CC2)c1,2.81 µM (active),–
NC(=O)c1sc2nc3c(c(-c4ccccc4)c2c1N)CCC3,7.05 µM (active),–
Clc1ccc2nc(-c3ccccc3)nc(C(Cl)Cl)c2c1,2.23 µM (active),–
COc1ccc(NS(=O)(=O)c2ccc(Oc3c(C#N)cccc3C#N)cc2)cc1,3.15 µM (active),–
O=C(C1CCCN(S(=O)(=O)c2ccccc2)C1)N1CCN(c2ccc(F)cc2)CC1 (centres undefined),4.45 µM (active),–
